Data published in PubChem BioAssay AID493194 (Broad Institute, 2011).
Entries with a potency or affinity are not part of this list. Results filed as inconclusive are left out. The source made the active and inactive calls.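 Rule for the calls: active = a valid curve of falling signal whose half-effect concentration is at most ten times the top tested dose; inconclusive = flat curve at 30 to 70% inhibition, or poor fit; inactive = signal rise, flat within 30%, or potency beyond limit.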

biological target: Scavenger receptor class B member 1 (Mus musculus) (UniProt Q61009); experiment: mouse SR-BI DiI-HDL uptake blockers – ldlA[mSR-BI] cells, fluorescence, cherry pick, dose response (AID 493194); conditions: CHO ldlA[mSR-BI] DiI-HDL uptake fluorescence, 3 h; series mostly up to 35 µM;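 note: CHO cells lacking LDL receptor and overexpressing mouse SR-BI; cellular uptake of fluorescently labeled HDL measured as cell fluorescence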
Sequence (Q61009 whole entry, looked up): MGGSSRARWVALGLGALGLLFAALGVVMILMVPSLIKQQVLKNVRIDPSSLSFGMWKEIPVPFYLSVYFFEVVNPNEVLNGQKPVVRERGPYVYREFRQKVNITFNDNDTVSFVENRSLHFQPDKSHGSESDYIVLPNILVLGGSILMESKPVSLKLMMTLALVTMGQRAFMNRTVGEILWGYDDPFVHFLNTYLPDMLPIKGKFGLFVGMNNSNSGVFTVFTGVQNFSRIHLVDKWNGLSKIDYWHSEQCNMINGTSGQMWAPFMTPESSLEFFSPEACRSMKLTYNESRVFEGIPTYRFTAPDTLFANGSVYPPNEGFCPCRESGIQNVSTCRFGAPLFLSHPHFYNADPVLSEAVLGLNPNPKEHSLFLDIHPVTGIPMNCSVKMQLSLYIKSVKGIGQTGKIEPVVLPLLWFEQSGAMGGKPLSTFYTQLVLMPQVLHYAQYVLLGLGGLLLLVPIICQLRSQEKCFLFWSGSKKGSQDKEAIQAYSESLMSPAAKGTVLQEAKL

outcome, inactive:
CC(=O)c1ccc(N2CCN(C(=O)/C=C/c3ccc(S(=O)(=O)NCc4ccco4)cc3)CC2)cc1
O=C(Nc1ccc(-c2nc3ccccc3o2)c(O)c1)c1cc(-n2cnnc2)ccc1Cl
CCOC(=O)c1cccc(NC(=O)Nc2cc(OC)ccc2OC)c1
Clc1ccc(Cn2nnc(-c3ccc(N4CCOCC4)cc3)n2)cc1
Cc1cc(C)nc(N2CCC(C(=O)N3CCN(c4cc(Cl)ccc4C)CC3)CC2)n1
Cc1ccc2nc(-c3ccccc3)cc(C(=O)N3CCN(c4ccccc4O)CC3)c2c1
Cc1sc(NC(=O)Cc2ccc3c(c2)OCO3)nc1-c1ccc2c(c1)CCN2C(=O)c1cccc(F)c1
COc1cccc(-c2csc(N3CCN(C(=O)NC45CC6CC(CC(C6)C4)C5)CC3)n2)c1
O=C(Nc1ccccc1)NC1CC2CCC(C1)N2Cc1nnnn1Cc1ccc2c(c1)OCO2 (stereo not drawn)
CN(C(=O)c1cc(-n2cnnc2)ccc1Cl)c1ccccc1
CCCn1c(=O)[nH]c(=O)c2c1nc(-c1ccc(OC(F)(F)C(F)C(F)(F)F)cc1)n2CCOC (stereo not drawn)
CC1CCCCC1NC(=O)c1nn(C)c2c1CS(=O)(=O)c1ccccc1-2 (stereo not drawn)
Cc1c(C(=O)CN2CCCC(C)(C)C2)c2ccccc2n1C
Cc1cc2oc(=O)cc(CN3CCN(C/C=C/c4ccccc4)CC3)c2cc1O
CCCCC(=O)Nc1cccc(NC(=O)c2ccccc2Br)c1
CC(C)c1ccc(NC(=O)c2sccc2-n2cccc2)cc1
CC(=O)c1ccc(N2CCN(C(=O)c3cc(-c4cccnc4)nc4ccc(Br)cc34)CC2)cc1
O=C(NNC(=O)c1ccccc1O)c1ccc(S(=O)(=O)Nc2ccccc2)cc1
Cc1ccc(C)c(N2CCN(CCCNC(=O)Cn3c(=O)c4cccn4c4cccnc43)CC2)c1
COC(=O)c1ccc(C(=O)Nc2nc3cc(N)c(C)cc3s2)cc1
CCCCC(=O)Nc1nc(C)c(-c2csc(Nc3ccc(Cl)cc3)n2)s1
COc1ccc(OC)c(CCNC(=O)c2ccc3c(c2)N(Cc2ccccc2)CCS3)c1
COc1ccc(C(=O)CSc2nnc(CNC(=O)c3ccc(S(=O)(=O)N(C)C)cc3)o2)cc1
CC(C)(C)OC(=O)N1CSC[C@H]1C(=O)NC[C@H](CC(=O)O)c1ccc(Cl)cc1
Cc1cc(C)cc(N(CCC#N)C(=O)COC(=O)CCc2c[nH]c3ccccc23)c1
COc1cc(OC)cc(C(=O)N[C@H](C(=O)OCC(=O)c2ccc3c(c2)NC(=O)CO3)C(C)C)c1
CCOc1ccc(NC(=O)CN2CCN(CC(=O)Nc3ccc(N(C)C)cc3)CC2)cc1
COCCCN(C(=O)c1ccco1)c1nc(-c2ccc(OC)cc2)cs1
Cc1cccc(N2CCN(C(=O)COc3ccc4c(C)cc(=O)oc4c3C)CC2)c1C
Cc1ccc(-n2nc(C)c3c(C(=O)OCC(=O)N(C)C4CCS(=O)(=O)C4)cc(-c4ccccc4)nc32)cc1 (stereo not drawn)
O=C(C[C@@H]1C/C=C\C[C@H](NC(=O)OCC2c3ccccc3-c3ccccc32)C(=O)O[C@H](c2ccccc2)CNC1=O)NCCO
CC1Cc2ccccc2N1C(=O)Cn1nnc(-c2ccccc2NC(=O)C2CCC2)n1 (stereo not drawn)
CCc1cc(CNC(=O)C2CCC(=O)N(CCc3cccc(F)c3)C2)on1 (stereo not drawn)
COc1ccc(OC[C@@H](O)CNC(=O)c2cccc3c2C(=O)c2ccc(-c4ccc(F)cc4OCc4ccccc4)cc2S3(=O)=O)cc1
CC[C@]12c3[nH]c4cc(-c5ccco5)ccc4c3CCN1C(=O)[C@@H](CC(=O)NCc1ccc(OC)c(OC)c1)C[C@@H]2C(=O)N1CCN(C(=O)c2ccco2)CC1
CCOc1ccc(OCCSc2nc3ccccc3n2CC(=O)O)cc1
CCOc1ccc(NC(=O)CN2CCN(CC(=O)Nc3ccc(C(=O)OC)cc3)CC2)cc1
Cc1ccc(OCC(=O)NNC(=O)C2CCN(c3ncnc4sc(C)c(C)c34)CC2)cc1
